Results as given in PubChem BioAssay AID782 (Emory University Molecular Libraries Screening Center, 2007).
Out of some 220,000 compounds screened, about 800 (0.36%) were called active.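 The calls were made as follows: active = inhibition above about 30% (limit read from the data); inactive = the rest.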 Shown is part of a subset that was picked to be rich in actives.

Target: Eukaryotic translation initiation factor 4E (Mus musculus) + Eukaryotic translation initiation factor 4 gamma 1 (Homo sapiens) (UniProt P63073+Q04637)
Sequence (P63073 whole entry, looked up, the tested form may be a part): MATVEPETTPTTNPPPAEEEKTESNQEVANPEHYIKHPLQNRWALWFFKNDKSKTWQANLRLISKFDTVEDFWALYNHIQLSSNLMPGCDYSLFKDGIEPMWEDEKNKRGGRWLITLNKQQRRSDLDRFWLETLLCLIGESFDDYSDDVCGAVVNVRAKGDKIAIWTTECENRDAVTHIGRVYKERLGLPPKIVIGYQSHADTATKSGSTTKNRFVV
Sequence (Q04637 whole entry, looked up, the tested form may be a part): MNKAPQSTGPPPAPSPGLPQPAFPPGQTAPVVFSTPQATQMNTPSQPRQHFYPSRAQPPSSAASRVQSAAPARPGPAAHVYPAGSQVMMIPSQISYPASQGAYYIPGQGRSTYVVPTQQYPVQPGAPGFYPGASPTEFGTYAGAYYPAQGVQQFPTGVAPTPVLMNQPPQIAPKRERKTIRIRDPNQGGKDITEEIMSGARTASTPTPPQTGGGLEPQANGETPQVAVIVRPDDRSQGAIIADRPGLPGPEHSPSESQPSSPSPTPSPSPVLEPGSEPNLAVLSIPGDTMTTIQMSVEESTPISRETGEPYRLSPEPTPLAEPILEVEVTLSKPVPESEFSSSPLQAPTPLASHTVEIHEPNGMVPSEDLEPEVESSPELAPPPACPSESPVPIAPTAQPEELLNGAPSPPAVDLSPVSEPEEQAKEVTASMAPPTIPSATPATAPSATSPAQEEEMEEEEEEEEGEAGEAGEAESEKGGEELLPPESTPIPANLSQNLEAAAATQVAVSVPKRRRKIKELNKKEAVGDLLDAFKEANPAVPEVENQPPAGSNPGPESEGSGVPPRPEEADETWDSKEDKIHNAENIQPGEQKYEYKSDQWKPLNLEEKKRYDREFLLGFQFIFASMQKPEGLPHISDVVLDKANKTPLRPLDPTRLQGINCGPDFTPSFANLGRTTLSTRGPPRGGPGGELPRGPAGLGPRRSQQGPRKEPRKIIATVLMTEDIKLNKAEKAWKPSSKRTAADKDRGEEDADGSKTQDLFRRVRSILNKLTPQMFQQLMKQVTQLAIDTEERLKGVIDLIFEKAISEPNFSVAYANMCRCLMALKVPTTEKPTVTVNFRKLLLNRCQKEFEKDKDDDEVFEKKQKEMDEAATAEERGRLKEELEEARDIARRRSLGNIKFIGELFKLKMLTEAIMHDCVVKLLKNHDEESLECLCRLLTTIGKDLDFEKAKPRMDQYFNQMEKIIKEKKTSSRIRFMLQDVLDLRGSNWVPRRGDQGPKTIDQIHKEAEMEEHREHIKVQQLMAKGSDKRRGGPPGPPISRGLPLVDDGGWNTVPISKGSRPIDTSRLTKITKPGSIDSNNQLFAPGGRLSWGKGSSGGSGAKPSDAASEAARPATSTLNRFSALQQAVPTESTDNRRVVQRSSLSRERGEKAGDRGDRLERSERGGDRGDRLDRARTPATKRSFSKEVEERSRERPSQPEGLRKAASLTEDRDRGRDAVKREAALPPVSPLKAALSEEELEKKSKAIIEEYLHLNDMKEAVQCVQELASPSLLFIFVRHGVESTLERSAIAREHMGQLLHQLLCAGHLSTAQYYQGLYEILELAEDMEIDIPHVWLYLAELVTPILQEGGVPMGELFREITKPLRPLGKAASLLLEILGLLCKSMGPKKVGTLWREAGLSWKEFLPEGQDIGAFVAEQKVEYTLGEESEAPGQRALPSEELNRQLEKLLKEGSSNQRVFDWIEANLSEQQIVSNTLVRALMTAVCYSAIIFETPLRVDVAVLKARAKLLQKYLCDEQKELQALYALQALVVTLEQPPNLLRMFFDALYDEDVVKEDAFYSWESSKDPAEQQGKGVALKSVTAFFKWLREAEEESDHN
Test: eIF4E–eIF4G protein interaction inhibitors, primary screen, biochemical, uHTS, TR-FRET, eIF4GI fragment (AID 782);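 also: 0% = full FRET control wells and 100% = background wells lacking eIF4GI fragment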
Conditions: TR-FRET eIF4E-eIF4GI(517-606) binding, 2 h; at 21.7 µM; hits give high values

inhibition, inactive:
C/C(Cn1nnc2ccccc21)=N\OC(=O)c1cc(F)c(F)cc1Cl -2.84%
O=C(NCc1ccccn1)c1ccc2nc(-c3ccco3)c(-c3ccco3)nc2c1 2.59%
O=C(Nc1ccc(-c2csc(Nc3cccc(C(F)(F)F)c3)n2)cc1)c1cccc(C(F)(F)F)c1 -4.77%
S=C(NCCc1ccccc1)N1CCn2cccc2C1c1ccncc1 (configuration not stated) -2.42%
O=C(Cc1c[nH]c2ccccc12)OCCOC(=O)Cc1c[nH]c2ccccc12 0.18%
CCOC(=O)c1cnc2[nH]c3ccccc3n2c1=O 13.5%
CC1CCN(CC(=O)c2c[nH]c3ccccc23)CC1 -20.8%
C/C=C/C(=O)Nc1nnc(C(C)C)s1 -1.19%
Nc1ccc(S(=O)(=O)Nc2nccc(/C=C/c3ccc(Br)s3)n2)cc1 0.68%
Cc1ccc(N(C(=O)c2ccc(CN3CCOCC3)o2)C(C(=O)NCCC(C)C)c2cccs2)c(C)c1 (configuration not stated) 3.08%
O=[N+]([O-])c1cccc(-c2nnc3c4ccccc4c4ccccc4n23)c1 13.6%
COc1cc(C(=O)OCc2ccc([N+](=O)[O-])cc2)cc(OC)c1OC -2.12%
CCSc1nc(C)c(CCOc2cccc(C)c2)c(=O)[nH]1 -0.93%
COc1ccc(NC(=O)COc2ccc(C(=O)OCC(=O)N(C)C3CCS(=O)(=O)C3)cc2OC)cc1 (configuration not stated) -0.66%
CCN(Cc1ccccc1)C(=O)CN1C(=S)NC(C)(C)CC1C (configuration not stated) -8.44%
CCCc1c(C(=O)Nc2ccc(F)cc2)cnn1-c1ccccc1 2.37%
COC(=O)c1c(C)[nH]c(C)c1-c1ccc([N+](=O)[O-])cc1 5.04%
Cc1ccc(Nc2ccc(C(N)=O)cc2[N+](=O)[O-])cc1 -0.72%
CC(C)(C)NC(=O)Cn1cnc2cc([N+](=O)[O-])ccc2c1=O 6.94%
O=C(CSC(=S)N1CCOCC1)c1ccccc1 9.18%
Nc1nc(SCc2ccccc2Cl)n[nH]1 -1.58%
O=C(NNC1=NCCC1)c1cccc(S(=O)(=O)N2CCCCC2)c1 6.05%
C/C(=N\OCC(=O)O)c1ccc(Cl)cc1 1.37%
S=c1[nH]nc(-c2ccco2)n1/N=C/c1ccccc1 -0.4%
CCc1nnc(NC(=O)Cc2cccs2)s1 28.2%
Clc1ccc(-c2nc3ccccn3c2CN2CCSCC2)cc1 3.32%
N#CCCCn1c(O)c(N=NC(=O)C(O)c2ccccc2)c2ccccc21 (configuration not stated) 1.55%
CCCn1c(SCC(=O)Nc2cccc(C(=O)OCC)c2)nnc1-c1ccoc1C -5.54%
Cc1c(CN2CCC(CO)(CCOc3ccccc3)CC2)[nH]c2ccc(Cl)cc12 3.73%
COc1ccc(-n2c(C)cc(C(=O)CN3C(=O)NC4(CCc5ccccc54)C3=O)c2C)cc1 (configuration not stated) -11%
Cc1cc(Br)ccc1SCC(=O)OCC(=O)NCc1ccc2c(c1)OCO2 2.11%
COC(=O)c1sc2[nH]c(=S)n(N)c(=O)c2c1C -5.75%
CCOc1ccc(C2c3[nH]c4ccccc4c3CCN2Cc2cn(CC)nc2C)cc1 (configuration not stated) 1.87%
COC(=O)c1cc2occc2n1Cc1nc(-c2ccccc2C)oc1C 4.23%
Cc1c(Cl)cccc1NC(=S)NCc1ccc2c(c1)OCO2 3.45%
Cc1cc2nc3c(=O)n(Cc4ccccc4)c(=O)[nH]c3nc2cc1N 7.59%
CC(NCc1nc2ccccc2n1C)C12CC3CC(CC(C3)C1)C2 (configuration not stated) 3.84%
C=CCn1c(-c2sc(-c3ccccc3)nc2C)n[nH]c1=S 3.95%
O=C(N/N=C/c1ccc([N+](=O)[O-])o1)c1cccc(S(=O)(=O)N2CCOCC2)c1 0.27%
O=C(N/N=C/c1ccc([N+](=O)[O-])cc1)c1c[nH]c2ccccc12 -2.85%
CC(=O)Nc1cccc(/C(C)=N/NC(=O)c2c(-c3ccccc3Cl)noc2C)c1 1.91%
C=C1CCN([C@H](C(=O)NCc2cc(OC)c(OC)c(OC)c2)C(C)C)S(=O)(=O)c2ccccc21 -2.58%
COc1ccc(CCNS(=O)(=O)c2cccc3cccnc23)cc1OC 4.09%
COc1ccc(C(=O)n2nc(-c3ccc(C)cc3)nc2N)cc1OC -7.73%
CSc1nnnn1-c1c(C)cc(C)cc1C -8.98%
Cc1c(Cl)cccc1NC(=O)CC1SC(=NCC2CCCO2)NC1=O (configuration not stated) 1.68%
O=C(Cc1ccccc1)NCC1OCCc2ccccc21 (configuration not stated) -5.93%
Cc1ccc(NC(=S)NC2CCCC2)cc1 1.43%
Cc1ccc(OCc2n[nH]c(=S)n2-c2ccc(C)cc2)cc1 0.42%
COc1ccccc1OCC(=O)O/N=C(\N)c1ccccn1 4.41%
COc1cc2c(cc1OC)CC1(CCCCC1)N=C2 -2.07%
CC1=C/C(=N\OS(=O)(=O)c2ccccc2)C=CC1=O 17.7%
COc1ccccc1NC(=O)CSc1nc2sc(C)c(C)c2c(=O)n1Cc1ccco1 -13.8%
COc1ccc(C(=O)Cn2nnc(-c3ccc(N4CCOCC4)cc3)n2)cc1OC -9.64%
CC(=O)c1c(Nc2ccccc2)sc(C(=O)c2ccccc2)c1C 0.53%
NC(N)=NCCCc1cn(CC(=O)N2CCNCC2)nn1 0.73%
CSc1nc(C)nc(C2CC2)c1C#N -3.41%
COc1ccnc(Oc2ccccc2)n1 15.9%
CCOC1CS(=O)(=O)CC1OCC (configuration not stated) -1.77%
COC(=O)[C@@H]1C[C@@]2(O)[C@H](O)[C@H](O)[C@H](O)C[C@H]2N1Cc1ccc(C(C)(C)C)cc1 -5.29%
COc1ccc(C2C(C(=O)N3CCN(c4ccc(OC)cc4)CC3)c3ccccc3C(=O)N2C)cc1 (configuration not stated) -1.58%
CN(c1ccccc1)S(=O)(=O)c1ccc(Cl)c(C(=O)OCC(=O)N2CCOCC2)c1 -1.49%
O=C1c2ccccc2C(O)N1Cc1ccccc1 (configuration not stated) -4.18%
COc1ccc(/C(N)=N/OC(=O)CCCc2ccccc2)cc1 -2.25%
FC(F)(F)c1nnc2ccc(N3CCN(c4ccccc4)CC3)nn12 0.95%
Cn1c(S(=O)(=O)O)nc2ccccc21 3.14%
CC(C)(C)NC(=O)NC(=O)COC(=O)Cc1c(F)cccc1Cl 0.46%
Cc1ccnc(NC(=O)C(C)N2C(=O)c3ccccc3C2=O)c1 (configuration not stated) 1.43%
Cc1[nH]n(C)c(=O)c1C(=O)c1c(-c2c(Cl)cccc2Cl)noc1C -1.16%
CC(C)NC(=S)NN=C1CCCCCCCCCCC1 -4.16%
CN(C(=O)Nc1ccc(Cl)cc1)n1cnc2ccccc2c1=O -1.03%
COc1ccccc1-n1ccnc1SCC(=O)NC(C)(C)C -3.84%
O=C(c1ccc(Br)o1)N(c1ccccn1)C1CCCCC1 1.85%
COc1ccc(NC2=CC(=S)NC(C)(C)C2)cc1 0.37%
CCc1ccc(N(CC(=O)Nc2sc3c(c2C(=O)OC)CCCC3)S(C)(=O)=O)cc1 1.86%

inhibition, active:
C=CCn1c(N)cc(=O)nc1SCC(=O)Nc1cccc2ccccc12 30.1%
Oc1c(Cl)cc(Cl)c(Cl)c1Cc1c(O)c(Cl)cc(Cl)c1Cl 46.2%
Cc1ccc(C)c2c1cc(C)c1nnc(SCC(=O)Nc3cccc(C(=O)O)c3)n12 92.4%
CCOc1cc(C(=S)N2CCOCC2)ccc1O 30.5% [fluorescence artefact?]
O=C(Cn1cnc2cc([N+](=O)[O-])ccc2c1=O)NC(=O)NCc1ccccc1 90.5%
CCOC(=O)N1CCN(C(c2cccnc2)c2ccc3cccnc3c2O)CC1 (configuration not stated) 41.4% [fluorescence artefact?]
COc1ccc([C@H]2[C@H](C(C)=O)N3N=Cc4ccccc4C3C23C(=O)OC(C)(C)OC3=O)cc1 (some centres not stated) 34.6%
CC(=O)Nc1ccc(/C=N/Nc2ccc(C(=O)c3c(C)cc4ccccn34)cc2[N+](=O)[O-])cc1 63.9%
CN(C(=O)COC(=O)c1cc(-c2ccco2)nc2ccccc12)C1CCS(=O)(=O)C1 (configuration not stated) 42.4%
Nc1ccc2nc3c(=O)[nH]c(=S)[nH]c3nc2c1 55.7%
Cc1c(C(=O)N/N=C/c2ccccc2)[nH]c2c([N+](=O)[O-])cccc12 94.2%
O=c1[nH]nc(CSCc2ccccc2Cl)[nH]1 37.7%
O=C1c2ccccc2C(O)N1Cc1ccccc1Cl (configuration not stated) 43.6%
COCc1c(N)c(C)nc(Cl)c1C#N 33.5%
CC(NC(=S)NNS(=O)(=O)c1ccc(C(C)(C)C)cc1)c1ccccc1 (configuration not stated) 96.5%
O=C(OCC(=O)c1c[nH]c2ccccc12)c1cccc(O)c1 49.4%
COCCNC(=O)Nc1ccc2nc(-c3ccco3)c(-c3ccco3)nc2c1 53.1%
